Screens (PubChem BioAssay)
Sampled rows, rich in hits. Any-hit rate of the full collection: about 7.8%.
PD-1 reverse act: activators reversing PD-1 mediated T-cell inhibition | primary human CD4 T cells, PD-L1 beads, CellTiter-Glo 96 h | activation, % (concentration not given with the values) | 29,000 tested, under 10 active | AID 2316; call rule not given here
Shh pathway inh: blocks Sonic Hedgehog signaling; Shh-LIGHT2 Gli-luciferase reporter, 30 h; inhibition, % (concentration not given with the values); 22,000 compounds, 2.1% hits;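 active means mean inhibition across valid replicates above about 65%, limit read from the data; inconclusive means mean under the limit, yet half or more replicates past it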;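 further: pathway switched on by Shh-conditioned medium diluted 1 in 25 in low serum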
MITF inhib: MITF inhibition | 37,000 compounds, 0.28% hits | TRPM1 promoter luciferase, luminescence, 24 h | inhibition, % (concentration not given with the values); in the data active means inhibition above about 85%; inconclusive means no clear call, values can overlap the other calls; inactive means below about 68%;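 further: human melanocyte line stably carrying TRPM1 promoter luciferase reporter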
NOMO-1 viab: STK33 inhibitor candidate reducing NOMO-1 cell viability | NOMO-1 AML viability, CellTiter-Glo luminescence, 72 h | inhibition, % (concentration not given with the values) | AID 2330 | 37,000 compounds, 7.5% hits; in the data active means inhibition above about 80%; inconclusive means no clear call, values can overlap the other calls
Of the large screens only hits and unclear results are named; the others gave an inactive call.

COC(=O)CNC(=O)c1cn(-c2ccccc2)nc1-c1cc2ccccc2oc1=O	NOMO-1 viab 111 (no result: PD-1 reverse act, Shh pathway inh)
C[C@@H]1CN([C@H](C)CO)C(=O)Cc2cc(NS(=O)(=O)c3cccs3)ccc2O[C@H]1CN(C)Cc1ccc(Oc2ccccc2)cc1	NOMO-1 viab 89 (no result: PD-1 reverse act)
C[C@@H]1CN([C@H](C)CO)C(=O)c2cccc(NC(=O)Nc3ccc(C(F)(F)F)cc3)c2O[C@H]1CN(C)C(=O)Nc1cccc2ccccc12	NOMO-1 viab 83 (no result: PD-1 reverse act)
COc1ccc(CN(C)C[C@H]2OCCCC[C@@H](C)Oc3ccc(NS(=O)(=O)c4ccc(C)cc4)cc3C(=O)N([C@H](C)CO)C[C@@H]2C)cc1	Shh pathway inh 65 (no result: PD-1 reverse act)
COc1ccc(S(=O)(=O)N(C)C[C@H]2Oc3ccc(NC(=O)Nc4ccc(C(F)(F)F)cc4)cc3C(=O)N([C@@H](C)CO)C[C@H]2C)cc1	none
C[C@H]1CN([C@@H](C)CO)C(=O)c2cccc(NS(=O)(=O)c3ccccc3)c2O[C@@H]1CN(C)Cc1ccc(Cl)c(Cl)c1	none
C[C@H]1CN([C@@H](C)CO)C(=O)c2cc(NC(=O)Nc3ccc(C(F)(F)F)cc3)ccc2O[C@@H]1CN(C)S(=O)(=O)c1ccccc1	none (no result: Shh pathway inh)
Cc1ccc(S(=O)(=O)Nc2ccc3c(c2)C(=O)N([C@H](C)CO)C[C@H](C)[C@H](CN(C)Cc2ccc(C(F)(F)F)cc2)OCCCC[C@@H](C)O3)cc1	NOMO-1 viab 126
C[C@H]1CN([C@@H](C)CO)C(=O)Cc2cc(NS(=O)(=O)c3cccs3)ccc2O[C@H]1CN(C)Cc1ccc(C(=O)Nc2ccccc2N)cc1	NOMO-1 viab 141 (no result: Shh pathway inh)
CCC(C)[C@H]1C(=O)O[C@H](C(C)C)C(=O)N(C)[C@@H](C(C)C)C(=O)O[C@H](C(C)C)C(=O)N(C)[C@@H](C(C)C)C(=O)O[C@H](CC(C)C)C(=O)N1C (some centres not stated)	Shh pathway inh 106, NOMO-1 viab 119
CC(C)NC(=O)Nc1ccc2c(c1)CC(=O)N([C@@H](C)CO)C[C@H](C)[C@@H](CN(C)Cc1ccc(Cl)c(Cl)c1)O2	none
COc1ccc(O)c(-c2cnc(=S)[nH]c2-c2cc(OC)ccc2OC)c1	none
CC(C)N(Cc1nc(-c2ccccc2Cl)no1)C(=O)c1ccccc1-c1ccccc1	none (no result: PD-1 reverse act, Shh pathway inh)
C[C@H](CO)N1C[C@H](C)[C@H](CN(C)CC2CC2)Oc2c(NC(=O)CCCCCC(=O)Nc3ccccc3N)cccc2C1=O	none (no result: Shh pathway inh)
CC(Oc1ccc(C(=O)Nc2ccc(Cl)cc2)cc1)C(=O)Nc1ccc(Br)cc1 (configuration not stated)	NOMO-1 viab 136 (no result: Shh pathway inh)
C[C@@H]1CN([C@@H](C)CO)C(=O)c2cc(NC(=O)Cc3cn(C)c4ccccc34)ccc2O[C@@H]1CN(C)Cc1ccc(-c2ccccc2)cc1	NOMO-1 viab 113 (no result: PD-1 reverse act, Shh pathway inh)
C[C@@H]1CN([C@@H](C)CO)C(=O)c2cc(NC(=O)Cc3cn(C)c4ccccc34)ccc2O[C@H]1CN(C)Cc1ccc(C(F)(F)F)cc1	NOMO-1 viab 91
O=C(CC1(O)C(=O)N(Cc2ccccc2)c2ccc(Br)cc21)c1ccco1 (configuration not stated)	NOMO-1 viab 114 (no result: Shh pathway inh)
C[C@@H]1CCCCO[C@@H](CN(C)Cc2ccc(C(F)(F)F)cc2)[C@@H](C)CN([C@H](C)CO)C(=O)c2cc(NS(=O)(=O)c3cccs3)ccc2O1	Shh pathway inh inconclusive, NOMO-1 viab 110
C[C@@H]1CN([C@H](C)CO)C(=O)Cc2cc(NC(=O)Nc3ccc(C(F)(F)F)cc3)ccc2O[C@H]1CN(C)C(=O)Nc1ccc(C(F)(F)F)cc1	none
C[C@@H]1CN([C@H](C)CO)C(=O)Cc2cc(NS(=O)(=O)c3ccc(F)cc3)ccc2O[C@@H]1CN(C)Cc1ccc(C(=O)Nc2ccccc2N)cc1	NOMO-1 viab 91 (no result: Shh pathway inh)
C=C(CO)C(=O)O[C@H]1CC(=C)[C@@H]2CC(=O)[C@H](C)[C@@H]2[C@H]2OC(=O)C(=C)[C@@H]21	NOMO-1 viab 107
CCN(CC)CCCC(C)Nc1c2ccc(Cl)cc2nc2ccc(OC)cc12 (configuration not stated)	NOMO-1 viab 114 (no result: PD-1 reverse act)
C[C@@H]1CN([C@@H](C)CO)C(=O)Cc2cc(NC(=O)Nc3ccc(C(F)(F)F)cc3)ccc2O[C@@H]1CN(C)C(=O)Nc1ccc(C(F)(F)F)cc1	NOMO-1 viab 114
Cc1nnc(SCc2nc(-c3ccc(Br)cc3)no2)n1-c1ccccc1	none (no result: Shh pathway inh)
Cc1ccc(-c2nc3ccccc3s2)cc1NC(=O)COc1ccccc1C	none (no result: Shh pathway inh)
C[C@H](CO)N1C[C@H](C)[C@H](CN(C)CC2CCCCC2)Oc2ccc(NC(=O)Nc3ccc(F)cc3)cc2CC1=O	NOMO-1 viab 95 (no result: PD-1 reverse act, Shh pathway inh)
CC(C)c1ccc(NC(=O)CSc2n[nH]c(-c3ccc(Cl)cc3)n2)cc1	none (no result: Shh pathway inh)
O=S(=O)(c1ccc(Cl)cc1)N1CCc2ccccc21	Shh pathway inh 81, NOMO-1 viab 120
COc1ccc(NC(=O)Nc2ccc3c(c2)C(=O)N([C@@H](C)CO)C[C@H](C)[C@H](CN(C)Cc2ccc4c(c2)OCO4)O3)cc1	NOMO-1 viab 98.0
CC(=O)c1c(C)oc2ccc(N(C(=O)c3ccncc3)S(=O)(=O)c3ccc(F)cc3)cc12	none (no result: Shh pathway inh)
Cc1c(Br)c([N+](=O)[O-])nn1CC(=O)Nc1cccc(C(F)(F)F)c1	NOMO-1 viab inconclusive (no result: Shh pathway inh)
C[C@@H]1CN([C@@H](C)CO)C(=O)c2cc(NC(=O)Nc3ccc4c(c3)OCO4)ccc2O[C@H]1CN(C)Cc1ccc(Cl)c(Cl)c1	NOMO-1 viab 94.7
C[C@@H]1CN([C@H](C)CO)C(=O)c2cccc(NC(=O)Nc3ccc(F)cc3)c2O[C@@H]1CN(C)C(=O)Nc1cccc2ccccc12	none
O=C(/C=C/c1ccccc1)c1ccc(O)cc1	NOMO-1 viab 105 (no result: PD-1 reverse act)
CSc1sc(C(=O)NN)cc1S(=O)(=O)C(C)C	none
C[C@@H]1CN([C@@H](C)CO)C(=O)c2cccc(NC(=O)Nc3cccc4ccccc34)c2O[C@H]1CN(C)C(=O)Nc1ccc(C(F)(F)F)cc1	none
C[C@H]1CN([C@@H](C)CO)C(=O)Cc2cc(NC(=O)Nc3ccc(C(F)(F)F)cc3)ccc2O[C@@H]1CN(C)CC1CCCCC1	NOMO-1 viab 125
COc1ccc(NC(=O)N(C)C[C@H]2Oc3ccc(NS(=O)(=O)c4ccc(Cl)cc4)cc3CC(=O)N([C@@H](C)CO)C[C@H]2C)cc1	Shh pathway inh 67
C[C@H](CO)N1C[C@H](C)[C@H](CN(C)CC2CCCCC2)Oc2ccc(NC(=O)Nc3ccc(C(F)(F)F)cc3)cc2CC1=O	NOMO-1 viab 128
C[C@@H]1CN([C@@H](C)CO)C(=O)c2cccc(NC(=O)CCCCCC(=O)Nc3ccccc3N)c2O[C@H]1CN(C)CC1CCCCC1	NOMO-1 viab 138 (no result: Shh pathway inh)
Cc1nnc(SCC(=O)NCC2CCCO2)s1 (configuration not stated)	none (no result: Shh pathway inh)
O=C(NCCC(c1ccccc1)c1ccccc1)c1cc2ccccc2c(=O)o1	none
Cc1ccc(S(=O)(=O)N(C)C[C@H]2Oc3ccc(NC(=O)Nc4ccc(C(F)(F)F)cc4)cc3C(=O)N([C@H](C)CO)C[C@H]2C)cc1	NOMO-1 viab 92.0
COC1CC(=O)C23C(=O)NC(CC(C)C)C2C(C)C(C)=CC3/C=C(\C)CCC(O)C1O (configuration not stated)	NOMO-1 viab 89
CC(=O)Nc1c(Br)c(C2CC2)nn1-c1ccccc1	none
C[C@H](CO)N1C[C@H](C)[C@@H](CN(C)Cc2ccc3c(c2)OCO3)Oc2ccc(NC(=O)Nc3ccccc3)cc2C1=O	none (no result: Shh pathway inh)
Cc1ccc2c(C)c(C(=O)Nc3sc4c(c3C(=O)NCC3CCCO3)CCC4)oc2c1 (configuration not stated)	none (no result: PD-1 reverse act, Shh pathway inh)
C=C1C(=O)O[C@H]2C(=C)[C@@H](CCC(=O)O)[C@@H](C)CC[C@@H]12	none
Cc1cc(OC(=O)C2COc3ccccc3O2)cc(C)c1Cl (configuration not stated)	none (no result: Shh pathway inh)
C[C@H]1CN([C@@H](C)CO)C(=O)c2cc(NC(=O)Nc3ccc4c(c3)OCO4)ccc2O[C@H]1CN(C)Cc1ccc2c(c1)OCO2	NOMO-1 viab 93.2 (no result: Shh pathway inh)
CC1=CC(C)C2(COC(=O)NC3CCCCC3)COC3(CCCC3)C1C2C (configuration not stated)	NOMO-1 viab 113 (no result: Shh pathway inh)
COc1ccccc1OCC(=O)Nc1ccccc1C(=O)N1C(C)CCCC1C (configuration not stated)	none (no result: Shh pathway inh)
